Mm-Cpn inhibitor = Inhibitors of TCP-1 ring complex (TRiC) of Methanococcus maripaludis (MmCpn): qHTS | purified Mm-Cpn ATPase, ADP Transcreener TR-FRET | Potency, µM (titrated, usually from 76.9 µM), without a hit: top-dose activity, negative = inhibition, actives largely listed as inhibitors | 330,000 tested, 0.031% active; also: potency is read from the fitted curve at half-maximal effect; % is scaled to controls: 0 for no effect and ±100 for the full control effect; nearly all actives have a fitted effect of over 80% in size
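Reaction buffer contained 30 mM Tris pH 7.4, 100 mM KCl, 5 mM MgCl2 and 1 mM DTT. Mm-CPN (25 nM final) hydrolysed 10 uM ATP over 30 min at 37°C; ADP was read by HTRF.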
GLP1R ag = qHTS of GLP-1 Receptor Agonists; HEK293 GLP-1R CRE-luciferase, luminescence, 4-6 h; cells express a hypersensitive GLP-1R form; Glucagon-like peptide 1 receptor (Homo sapiens), P43220; 380,000 tested, 0.007% active; Potency, µM (series often up to 45.6 µM), for the others: top-dose activation, actives largely listed as activators; also: potency is read from the fitted curve at half-maximal effect; % of control where 0% means no effect
Target sequence (P43220 whole entry, looked up): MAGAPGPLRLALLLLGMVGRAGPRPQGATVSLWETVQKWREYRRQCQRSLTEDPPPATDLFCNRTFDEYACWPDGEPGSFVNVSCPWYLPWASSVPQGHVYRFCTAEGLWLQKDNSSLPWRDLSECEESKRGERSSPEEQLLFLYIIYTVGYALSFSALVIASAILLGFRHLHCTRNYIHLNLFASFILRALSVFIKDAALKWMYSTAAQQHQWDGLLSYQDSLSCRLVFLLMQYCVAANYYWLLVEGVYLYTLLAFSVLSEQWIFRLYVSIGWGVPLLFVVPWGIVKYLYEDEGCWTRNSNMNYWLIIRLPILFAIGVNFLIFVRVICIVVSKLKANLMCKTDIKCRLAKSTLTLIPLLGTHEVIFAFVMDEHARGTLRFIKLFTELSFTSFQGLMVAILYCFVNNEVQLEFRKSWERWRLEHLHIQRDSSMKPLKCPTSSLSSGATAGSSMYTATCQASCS
GLP1R inv ag = qHTS of GLP-1 Receptor Inverse Agonists (Inhibition Mode); Potency, µM (doses to about 38.3 µM), for the others: at the highest dose activity change, negative = inhibition, actives largely listed as inhibitors; 410,000 tested, 1.6% active; HEK293 GLP-1R CRE-luciferase, luminescence, 24 h; GLP-1R form is constitutively active; AID 624417, 2012; also: potency is read from the fitted curve at half-maximal effect; % is scaled to controls: 0 for no effect and ±100 for the full control effect; nearly all actives have a fitted effect of over 55% in size
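qHTS in 1536-well format: reporter HEK293 cells expressing constitutive GLP-1R activity in DMEM + 10% Nu serum, 24 hr with compounds at 37 deg C, luminescence read after 12 min with detection reagent.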
uPA generation = qHTS for Inhibitors of Cell Surface uPA Generation. cell surface uPA generation assay, qHTS. 330,000 tested, 0.31% active. Potency, µM (series often up to 38.3 µM), without a hit: at the highest dose activity change, negative = inhibition, actives largely listed as inhibitors. AID 540303, 2011; active = well fitted inhibition curve with a large enough effect; inconclusive = small, poorly fitted or top-dose-only effect; inactive = no such curve, though single readings can be large or run the other way; tested in mouse RAW 264.7 cells; also: potency is read from the fitted curve at half-maximal effect; % is scaled to controls: 0 for no effect and ±100 for the full control effect; nearly all actives have a fitted effect of over 55% in size
CCT modulator = High-Throughput Screening for Modulators of Cytosolic Chaperonin Activity | purified chaperonin ATPase assay, HTRF ADP detection, 30 min | activity change, % (test concentration not listed), hits read low | 360,000 tested, 0.3% active | AID 651819, 2012; in the data active = activity change below about -30%; also: % is scaled to controls: 0 for no effect and ±100 for the full control effect
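First, chaperonin was dispensed at 40 nM or 20 nM final depending on batch activity. Next, compounds were pinned at 76 uM and ATP added at 10 uM. After 30 min at 37 °C, ADP detection reagents ran 30 min at ambient temperature.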
GLP1R cytotox = qHTS of GLP-1 Receptor Inverse Agonists: Cytotox Screen | Potency, µM (top dose mostly 38.3 µM), inactives show at the top dose activity change, negative = inhibition, actives largely listed as inhibitors | HEK293 cAMP-luciferase reporter cells, luminescence, 24 h | 410,000 tested, 0.13% active;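 also: loss of luciferase light is scored as toxicity; potency is read from the fitted curve at half-maximal effect; % is scaled to controls: 0 for no effect and ±100 for the full control effect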
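Quantitative HTS format, 1536 wells, 200 cells/uL seeded. Compounds: 23 nL, 24 h, 37 °C. Detection: luciferase reagent, luminescence at 12 min RT; decreased signal taken as cytotoxic.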
Active calls of the source: *; ? = inconclusive; / = not tested or not shown; [ ] = another dose, or the depositor's remark. The list is not random: actives were taken first. Their share in the collection is about 2.2%. Unless noted, calls follow the shape of the dose curve; as a rule, active = well fitted curve in the direction sought with a large enough effect; inconclusive = small, poorly fitted or top-dose-only effect, or another doubt; inactive = no such curve, though single readings can be large; an effect the other way counts as inactive or inconclusive.

SMILES	Mm-Cpn inhibitor	GLP1R ag	GLP1R inv ag	uPA generation	CCT modulator	GLP1R cytotox
N#C/C(=C(/O)COC(=O)CSc1ccc2ccccc2c1)c1nc2ccccc2[nH]1	-9.6%	-16.5%	7.94µM*	?	2.8	?
CCOc1ccc(CNC(=O)C2Cc3cc(S(=O)(=O)N4CCCCCC4)ccc3N2C(C)=O)cc1 (stereo not drawn)	/	1.2%	4.6%	/	/	-1.7%
O=C(CCCCn1c(=O)c2ccccc2n(Cc2ccc(Cl)cc2)c1=O)NCc1ccccc1Cl	/	-4.1%	12.3%	/	/	-5.8%
CC(NC(=O)Cn1cnnn1)C12CC3CC(CC(C3)C1)C2 (stereo not drawn)	2.3%	2.0%	-8.8%	2.1%	-90.9*	-0.3%
COc1cc2c(cc1Cl)/C(=C\CCN(C)C)c1ccccc1S2	-0.4%	-17.2%	10µM*	-17.8%	0.4	?
O=C(/C=C\Nc1ccc2c(c1)OCO2)c1cccs1	-1.0%	-1.8%	2.24µM*	-16.6%	-2.4	-4.5%
O=[N+]([O-])c1nn(-c2ccccc2)n(O)c1=NCCc1ccccc1	1.2%	10.5%	-21.3%	-9.6%	0.2	-8.8%
Cc1ccc(/C=C/C(=O)N2CC(C)CC(C)C2)o1 (stereo not drawn)	-0.3%	-27.0%	10µM*	-13.5%	0.3	?
O=C(Nc1cccc(C(F)(F)F)c1)c1cccnc1N1CCOCC1	1.7%	-3.2%	-27.7%	7.7%	2.4	-6.7%
CC(C)(C)C1(O)CC(C(F)(F)F)=NN1C(=O)Cc1ccc([N+](=O)[O-])cc1 (stereo not drawn)	-2.6%	17.8%	10µM*	6.6%	-0.2	20.2%
Cc1cc2cc(CNC(=S)Nc3ccc(OC(F)F)cc3)ccc2[nH]1	-18.1%	-1.6%	?	6.5%	-2.7	-12.7%
C[C@@H]1CN([C@@H](C)CO)C(=O)CCCn2cc(nn2)CO[C@H]1CN(C)S(=O)(=O)c1ccccc1C#N	/	19.7%	-0.8%	/	-52.8*	3.7%
Cc1cn(C2OC(COC(=O)c3ccccc3)C(O)C2O)c(=O)[nH]c1=O (stereo not drawn)	-0.7%	-2.1%	-1.0%	9.2%	-31.9*	11.3%
O=C(CSc1nc2c([nH]c3ccccc32)c(=O)n1-c1cccc(Cl)c1)c1ccccc1	/	-0.5%	4.4%	/	/	0.0%
NCCO	/	-1.6%[96 µM]	/	/	/	/
Cc1cc(Nc2ccccc2C(=O)O)ccc1Cl	/	-5.2%	/	/	/	/
Cc1ccc(C)c(N2C(=O)N(Cc3cccc(C(F)(F)F)c3)c3ccccc3S2(=O)=O)c1	/	-0.4%	?	/	/	-6.4%
CCOc1ccc(N(CC(=O)Nc2cccc(F)c2)S(=O)(=O)c2c(C)noc2C)cc1	1.7%	2.1%	?	?	-2.1	?
COc1ccc(-c2cc(C)nc3c(-c4ccc(OC)c(OC)c4)c(C)nn23)cc1	/	/	-35.2%	/	/	2.7%
Cc1cn(C2OC(COC(=O)c3ccccc3)C(OC(=O)c3ccccc3)C2OC(=O)c2ccccc2)c(=O)[nH]c1=O (stereo not drawn)	0.1%	0.5%	-9.2%	0.8%	-1.3	8.8%
O=C1c2ccccc2C2(c3ccccc3)NCCCN12 (stereo not drawn)	3.3%	1.4%	19.0%	13.8%	0.8	4.4%
Cc1ccc(NC(=O)CS(=O)CC(=O)N(CC(=O)NC2CCCC2)c2cc(C)ccc2C)cc1 (stereo not drawn)	0.8%	-1.3%	1.6%	11.2%	-93.2*	-20.8%
CCN(CC)CCNC(=O)c1ccc(NC(=O)COc2ccc3c(c2)CCC3)cc1	0.3%	7.3%	4.47µM*	?	-3.0	-16.3%
CCCCCCn1c(O)c(/C=C2\C=NN=C2c2ccccc2)sc1=S	-1.5%	1.4%	?	5.1%	-0.2	11.2µM*
O=C(CSc1nnc(COc2ccccc2)n1-c1ccccc1)c1cccs1	0.0%	0.4%	8.91µM*	-2.1%	-4.7	5.7%
SMILES	Mm-Cpn inhibitor	GLP1R ag	GLP1R inv ag	uPA generation	CCT modulator	GLP1R cytotox
O=C(NCCc1ccccc1)c1oc2ccccc2c1COc1ccccc1	1.3%	12.0%	3.16µM*	-23.5%	0.5	16.3%
CCn1cc(C(=O)N2CCN(c3ccccc3)CC2)c(=O)c2cc(S(=O)(=O)N3CCCC3)ccc21	/	/	-12.3%	/	/	20.2%
Cc1ccc(C(=O)c2c3ccc([N+](=O)[O-])cc3[n+]([O-])n2CCCC(N)=O)cc1	-0.4%	8.7%	17.1%	?	-0.3	10.3%
CCOC(=O)c1cc(-c2ccccc2)n(-c2cccc(C(=O)Nc3cccc(SC)c3)c2)c1C	/	/	3.55µM*	/	/	-5.6%
CCSc1ncc(Cl)c(C(=O)Nc2ccc(S(=O)(=O)Nc3nccc(C)n3)cc2)n1	/	/	7.5%	/	/	0.3%
C/C(=N\NC(=O)c1ccccc1)c1ccccc1F	-7.0%	4.3%	22.5%	2.8%	-2.1	12.6%
c1ccc(OCCNc2nc(NCC3CC3)nc3ccsc23)cc1	/	-2.5%	8.91µM*	/	-1.1	-10.0%
CC(=O)c1ccc(OCCCC(=O)Nc2ccc(Cl)c(S(=O)(=O)N3CCOCC3)c2)cc1	/	1.5%	0.8%	?	-3.7	-6.6%
COc1ccc(-c2csc3ncnc(N4CCN(c5ccccc5OC)CC4)c23)cc1	-3.1%	12.5%	10µM*	3.6%	-2.5	-10.1%
COc1ccc2c(c1)CC(C(=O)Nc1c(C)cc(C)cc1C)CO2 (stereo not drawn)	/	/	10.9%	/	/	-2.7%
O=C(CCCn1c(=O)c2cccn2c2cccnc21)Nc1ccccc1Br	/	/	23.0%	/	/	14.8%
Cc1ccc(S(=O)(=O)N(C)C)cc1NC(=O)COC(=O)/C(=C/c1ccc(F)cc1)c1cccs1	1.4%	-1.1%	10µM*	-11.3%	1.2	-9.2%
O=c1[nH]c(C2CCN(S(=O)(=O)c3cccc(C(F)(F)F)c3)CC2)nc2c1nnn2Cc1cccc(F)c1	1.0%	6.1%	7.94µM*	-8.6%	0.4	?
CC(C)(C)N1C(=O)[C@H]2[C@@H](c3ccc(Br)cc3)N3C(=O)N(c4ccc(Br)cc4)C(=O)[C@@]3(Cc3ccccc3)[C@H]2C1=O	0.1%	-5.9%	11.2µM*	-2.2%	0.3	-4.5%
NC(=O)C1CCN(c2nc(-c3ccccc3[N+](=O)[O-])cs2)CC1	-1.7%	/	/	/	/	/
CC(=O)c1ccc(NC(=O)CSc2nccn2Cc2ccco2)cc1	/	/	-4.9%	/	/	-1.5%
CCS(=O)(=O)N1CCN(c2ccccc2)CC1	0.5%	1.1%	-4.2%	0.0%	-39.9*	0.4%

Bioassay records (PubChem BioAssay)
